Assay results from PubChem BioAssay AID1578 (Sanford-Burnham Center for Chemical Genomics, 2009).
The campaign covered roughly 290,000 compounds. About 3,000 (1%) were called active. Rule as the data show it: active = inhibition mostly above about 36% (no sharp cut-off); inactive = mostly below about 34%. The sample as a whole holds a higher share of actives than the screen did.

experiment: NOD1 signaling inhibitors, primary screen, cell-based, luminescence, uHTS (AID 1578); conditions: NOD1-driven NF-kB luciferase reporter cells, at 4 µM, stronger effect = higher value;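 also: HEK-293T reporter cells stimulated with the NOD1 agonist gamma-tri-DAP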

SMILES | inhibition
Cc1ccc(N2C(=O)/C(=C/c3cccnc3)SC2=S)cc1 | 56.2% (inactive)
CCC(C)(C)c1ccc(OCCCC[n+]2ccccc2)c(C(C)(C)CC)c1 | 11.8% (inactive)
Cc1cccc(CCNC(=O)CNS(=O)(=O)c2ccc3nc(C)sc3c2)c1 | 12.4% (inactive)
C/C(CC(=O)NCc1ccc(Cl)cc1)=N\NC(=O)Cc1ccccc1 | -22.7% (inactive)
Cc1ccccc1-c1ccc(=O)n(CC(=O)Nc2ccc(-n3cnnn3)cc2)n1 | -5.3% (inactive)
CC1CCN(CCCNC(=O)c2ccc3c(Cl)c4c(nc3c2)CCCC4)CC1 | 0.2% (inactive)
CCC(C)(C)c1ccc(OCCCC[n+]2ccc(C)cc2)c(C(C)(C)CC)c1 | 43.7% (inactive)
Cc1ccc(CSC2=NCCN2S(=O)(=O)c2ccccc2)cc1 | -6% (inactive)
COc1ccc(C2NC(=O)NC3=C2C(=O)CCC3)cc1 (stereo not drawn) | -30.7% (inactive)
Cc1ccc(-c2noc(CCC(=O)NCc3ccco3)n2)cc1 | -0.8% (inactive)
CCOC(=O)c1c(NC(=O)c2cccc(N3C(=O)CCC3=O)c2)sc2c1CCN(CC)C2 | -16.7% (inactive)
C#CCNC(=O)C1=C[C@@H](c2cn(C(C)=O)c3ccccc23)C[C@@H](OCc2ccc(CO)cc2)O1 | -23.5% (inactive)
O=C(CCN1CCCCO1)N1CCCC(N2CCN(c3ccc(F)cc3)CC2)C1 (stereo not drawn) | -8.6% (inactive)
N#Cc1ccccc1NC(=O)COC(=O)c1ccc(F)cc1F | 2.3% (inactive)
COc1cccc(-c2ccc(NC(=O)C3CCCN(CCCn4cccn4)C3)cc2)c1 (stereo not drawn) | -32.8% (inactive)
CN(C)C(=O)c1cc(C(=O)c2ccc(C(F)(F)F)cc2F)c[nH]1 | 21.8% (inactive)
COc1ccc(CCNc2oc(COc3ccccc3F)nc2C#N)cc1OC | 21.4% (inactive)
Cc1cc(Cl)ccc1OC(C)C(=O)Nc1ccc(C(=O)Nc2ccccc2C(=O)O)cc1 (stereo not drawn) | 82.7% (active)
O=C(CSc1ccc(-c2ccccn2)nn1)NCc1ccc(F)cc1 | -16.2% (inactive)
COc1cc2ncnc(Nc3ccc4c(c3)OCO4)c2cc1OC | 16.8% (inactive)
NC(=S)N/N=C/c1coc2ccc(Cl)cc2c1=O | 9.6% (inactive)

SMILES | inhibition
O=S(=O)(Nc1cccc(-c2cn3cccnc3n2)c1)c1ccccc1 | 36.4% (inactive)
O=C(CSc1nnnn1-c1ccccc1)Nc1ccc(Cl)cc1 | 18.8% (inactive)
CCOC(=O)c1cnc(SCC(=O)Nc2ccc(N3CCOCC3)cc2)nc1N | -15% (inactive)
Nc1c(N2CCN(c3ccccc3)CC2)c2ccccc2oc1=O | 60.8% (active)
Cc1c(C(=O)N2CCN(c3ccccc3)CC2)sc2nc3n(c(=O)c12)CCC3 | 0.9% (inactive)
Cc1ccccc1NC(=O)c1ccc2nccnc2c1 | -15.6% (inactive)
Cc1ccccc1NC(=O)c1ccccc1-c1ccccc1 | -24.9% (inactive)
COc1cc(C2NC(=O)NC(C)=C2C(C)=O)ccc1O (stereo not drawn) | 7.8% (inactive)
Cc1cc(C)c(C)c(S(=O)(=O)NCC(=O)NCC2CCCCC2)c1C | -8.5% (inactive)
CCOc1ccc2nc(NC(=O)CSc3nc4cccnc4n3C)sc2c1 | -1% (inactive)
Nc1ccccc1C#Cc1ccccc1 | -30.1% (inactive)
CCCCC(=O)Nc1nc2c(s1)COc1ccccc1-2 | 62.4% (active)
Cc1cc(O)c(C(=O)/C=C/c2ccccc2)c(=O)o1 | 0.7% (inactive)
COc1ccccc1N=Nc1ccc(O)c2ncccc12 | -11.7% (inactive)
Cc1ccccc1C(=O)N1CCN(C(c2ccccc2)c2ccccc2)CC1 | -1.2% (inactive)
CC(=O)c1ccccc1NC(=O)COC(=O)/C(=C/c1ccccc1)n1nnnc1C | -8% (inactive)
Cc1cccc(NCc2ccc(O)c3ncccc23)c1 | -29% (inactive)
CCC(=O)/C=C1/Sc2ccc(OC)cc2N1CC | 22.6% (inactive)
O=C(Nc1ccc(Oc2ccc(Cl)cc2)c(Cl)c1)c1cc(I)cc(I)c1O | -14.3% (inactive)
Nc1cccc(N2C(=O)c3cccc4c(N)ccc(c34)C2=O)c1 | 5.7% (inactive)
COc1cc(/C=C(\C#N)C(=O)NC2CCCCC2C)ccc1OS(=O)(=O)c1ccc(C)cc1 (stereo not drawn) | 75.9% (active)

SMILES | inhibition
COc1ccc(-n2nc3c(c2NC(=O)CCCl)CSC3)cc1 | 1.9% (inactive)
O=C(NCCSc1ccc(Br)cc1)c1ccc2nc[nH]c2c1 | -38.2% (inactive)
NS(=O)(=O)c1ccc(NC(=S)NCc2ccc(Cl)cc2)cc1 | 4.1% (inactive)
COc1cc(SC)ccc1C(=O)Nc1nc(C)cc(C)n1 | -19.1% (inactive)
COc1cccc2c1Oc1ncccc1N(C(=O)CCC(=O)NCc1ccccc1)C2 | -19.2% (inactive)
CC(C)C1Cc2c(sc3[nH]c(=S)n(Cc4ccccc4)c(=O)c23)CO1 (stereo not drawn) | 92.4% (active)
O=C(Nc1nc2ccc(F)cc2s1)c1ccccn1 | 107% (active)
O=C(Nc1ncc([N+](=O)[O-])s1)c1ccc2c(c1)OCO2 | 69% (active)
Nc1ccc(Oc2ccc(F)cc2)nc1 | -4.6% (inactive)
Cc1ccccc1Cn1cc(C)c(=O)[nH]c1=O | -20.8% (inactive)
O=c1nc(SCc2ccccc2Cl)nc(-c2ccc(Cl)cc2)[nH]1 | 57.8% (active)
S=c1sc2c(N3CCOCC3)ncnc2n1-c1ccccc1 | 9% (inactive)
CC(=O)N1c2ccccc2C2(C)C(C1(C)C)C2(Cl)Cl (stereo not drawn) | 60.4% (active)
Cc1cc(C(F)(F)F)nn1CC(=O)NNC(=S)NCC(C)C | -1.1% (inactive)
O=C(CN1C(=O)NC2(CCCCCCC2)C1=O)NC1CCCc2ccccc21 (stereo not drawn) | -29.3% (inactive)
Cc1ccc(NC(=O)CC2SC(=NC3CCCCC3)NC2=O)cc1 (stereo not drawn) | -23.2% (inactive)
Nc1nc(COc2ccccc2C=O)nc(Nc2ccccc2)n1 | -7.7% (inactive)
C/C(=N\NC(=S)Nc1cccc(C)c1)c1ccccc1 | -16.7% (inactive)
COc1ccc(/C=N/NC(=O)COc2ccc(Cl)cc2Cl)cc1Cn1nc(C)cc1C | -18% (inactive)
Cc1cc(C)c2c(N)c(C(=O)Nc3nccs3)sc2n1 | 34.4% (inactive)
COc1ccc(/C=C2\SC(=O)N(CCNC(=O)Cc3coc4cc(OC)ccc34)C2=O)cc1 | -10.8% (inactive)
